According to PubChem BioAssay AID1159580 (chemical genetic matrix, 2015):
The campaign covered roughly 5,500 compounds. About 2,000 (36%) were called active. Inconclusive results (about 18%) are left out. Rule as the data show it: active = normalized growth mostly below about 0.91 (no sharp cut-off); inconclusive = no clear call, values can overlap the other calls; inactive = mostly above about 0.92. Some of the results follow.

Test: chemical genetic growth profiling, strain panel (AID 1159580);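 also: tested at 20 µM; growth read once vehicle control cultures reached saturation at 30 °C; 1 = growth at the plate median or of vehicle wells; lower values mean less growth of the strain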
Conditions: growth OD
[1] = S. cerevisiae deletion strains, locus YDL101C, strain DUN1, stronger effect = lower value
[2] = S. cerevisiae deletion strains, locus YHR030C, strain SLT2, stronger effect = lower value

Measured: normalized growth

N#CC(C#N)=Cc1ccc(-c2cc(C(F)(F)F)ccc2Cl)o1
inactive: S. cerevisiae deletion strains, locus YAL013W, strain DEP1, stronger effect = lower value 1.01 | S. cerevisiae deletion strains, locus YBR229C, strain ROT2, stronger effect = lower value 1.01 | [1] 1.03 | S. cerevisiae deletion strains, locus YDR150W, strain NUM1, stronger effect = lower value 0.993 | S. cerevisiae deletion strains, locus YEL061C, strain CIN8, stronger effect = lower value 0.997 | S. cerevisiae deletion strains, locus YGR078C, strain PAC10, stronger effect = lower value 1.01 | [2] 0.819 | S. cerevisiae deletion strains, locus YHR087W, strain rtc3, stronger effect = lower value 1.02 | S. cerevisiae deletion strains, locus YJL187C, strain SWE1, stronger effect = lower value 0.997 | S. cerevisiae deletion strains, locus YJR043C, strain POL32, stronger effect = lower value 0.989 | S. cerevisiae deletion strains, locus YJR075W, strain HOC1, stronger effect = lower value 0.987 | S. cerevisiae deletion strains, locus YLR039C, strain RIC1, stronger effect = lower value 0.844 | S. cerevisiae deletion strains, locus YLR058C, strain SHM2 (second series), stronger effect = lower value 0.99 | S. cerevisiae deletion strains, locus YLR085C, strain ARP6, stronger effect = lower value 0.797 | S. cerevisiae deletion strains, locus YLR262C, strain YPT6, stronger effect = lower value 0.913 | S. cerevisiae deletion strains, locus YML094W, strain GIM5, stronger effect = lower value 1.08 | S. cerevisiae deletion strains, locus YMR219W, strain ESC1, stronger effect = lower value 0.996 | S. cerevisiae deletion strains, locus YMR263W, strain SAP30, stronger effect = lower value 0.97 | S. cerevisiae deletion strains, locus YMR307W, strain GAS1, stronger effect = lower value 0.786 | S. cerevisiae deletion strains, locus YNL153C, strain GIM3, stronger effect = lower value 1.02 | S. cerevisiae deletion strains, locus YNL298W, strain CLA4 (second series), stronger effect = lower value 0.923 | S. cerevisiae deletion strains, locus YNL322C, strain KRE1, stronger effect = lower value 0.986 | S. cerevisiae deletion strains, locus YNR030W, strain Alg12, stronger effect = lower value 0.962 | S. cerevisiae deletion strains, locus YPL055C, strain LGE1, stronger effect = lower value 1.01 | S. cerevisiae deletion strains, locus YPL241C, strain CIN2, stronger effect = lower value 0.899 | S. cerevisiae deletion strains, locus YPR135W, strain CTF4, stronger effect = lower value 0.944 | S. cerevisiae strains, strain wild type, stronger effect = lower value 0.959

N#CC(C#N)=Cc1ccc(-c2ccccc2C(F)(F)F)o1
inactive: S. cerevisiae deletion strains, locus YAR019C, strain CDC15, stronger effect = lower value 0.947 | S. cerevisiae deletion strains, locus YBL105C, strain PKC1, stronger effect = lower value 0.946 | S. cerevisiae deletion strains, locus YBR135W, strain CKS1, stronger effect = lower value 0.947 | S. cerevisiae deletion strains, locus YBR136W, strain MEC1, stronger effect = lower value 0.947 | S. cerevisiae deletion strains, locus YBR160W, strain CDC28, stronger effect = lower value 0.95 | S. cerevisiae deletion strains, locus YDL017W, strain CDC7, stronger effect = lower value 0.947 | S. cerevisiae deletion strains, locus YDL028C, strain MPS1, stronger effect = lower value 0.954 | [1] 0.925 | S. cerevisiae deletion strains, locus YDL108W, strain KIN28, stronger effect = lower value 0.953 | S. cerevisiae deletion strains, locus YDL132W, strain cdc53, stronger effect = lower value 0.947 | S. cerevisiae deletion strains, locus YDL214C, strain PRR2, stronger effect = lower value 0.901 | S. cerevisiae deletion strains, locus YDR052C, strain DBF4, stronger effect = lower value 0.957 | S. cerevisiae deletion strains, locus YDR054C, strain cdc34, stronger effect = lower value 0.94 | S. cerevisiae deletion strains, locus YDR226W, strain ADK1, stronger effect = lower value 0.943 | S. cerevisiae deletion strains, locus YDR477W, strain SNF1, stronger effect = lower value 0.913 | S. cerevisiae deletion strains, locus YER123W, strain YCK3, stronger effect = lower value 0.876 | S. cerevisiae deletion strains, locus YER133W, strain GLC7, stronger effect = lower value 0.925 | S. cerevisiae deletion strains, locus YFL009W, strain cdc4, stronger effect = lower value 0.94 | S. cerevisiae deletion strains, locus YFL029C, strain CAK1, stronger effect = lower value 0.945 | S. cerevisiae deletion strains, locus YFR003C, strain YPI1, stronger effect = lower value 0.944 | S. cerevisiae deletion strains, locus YFR019W, strain FAB1, stronger effect = lower value 0.898 | S. cerevisiae deletion strains, locus YFR028C, strain CDC14, stronger effect = lower value 0.94 | S. cerevisiae deletion strains, locus YGR040W, strain KSS1, stronger effect = lower value 0.903 | S. cerevisiae deletion strains, locus YGR052W, strain FMP48, stronger effect = lower value 0.871 | S. cerevisiae deletion strains, locus YGR092W, strain DBF2, stronger effect = lower value 0.783 | [2] 0.875 | S. cerevisiae deletion strains, locus YHR079C, strain IRE1, stronger effect = lower value 0.905 | S. cerevisiae deletion strains, locus YHR082C, strain KSP1, stronger effect = lower value 0.906 | S. cerevisiae deletion strains, locus YHR205W, strain SCH9, stronger effect = lower value 0.784 | S. cerevisiae deletion strains, locus YIL147C, strain SLN1, stronger effect = lower value 0.948 | S. cerevisiae deletion strains, locus YJL095W, strain BCK1, stronger effect = lower value 0.838 | S. cerevisiae deletion strains, locus YJL128C, strain PBS2, stronger effect = lower value 0.866 | S. cerevisiae deletion strains, locus YJL157C, strain FAR1, stronger effect = lower value 0.907 | S. cerevisiae deletion strains, locus YJR016C, strain ILV3, stronger effect = lower value 0.95 | S. cerevisiae deletion strains, locus YJR066W, strain TOR1 (second series), stronger effect = lower value 0.873 | S. cerevisiae deletion strains, locus YJR066W, strain TOR1, stronger effect = lower value 0.893 | S. cerevisiae deletion strains, locus YKL048C, strain ELM1, stronger effect = lower value 0.899 | S. cerevisiae deletion strains, locus YKL067W, strain YNK1, stronger effect = lower value 0.89 | S. cerevisiae deletion strains, locus YKL101W, strain HSL1, stronger effect = lower value 0.873 | S. cerevisiae deletion strains, locus YKL193C, strain SDS22, stronger effect = lower value 0.942 | S. cerevisiae deletion strains, locus YKL203C, strain TOR2, stronger effect = lower value 0.931 | S. cerevisiae deletion strains, locus YLR133W, strain CKI1, stronger effect = lower value 0.891 | S. cerevisiae deletion strains, locus YLR403W, strain SFP1, stronger effect = lower value 0.848 | S. cerevisiae deletion strains, locus YML070W, strain DAK1, stronger effect = lower value 0.894 | S. cerevisiae deletion strains, locus YMR001C, strain CDC5, stronger effect = lower value 0.94 | S. cerevisiae deletion strains, locus YMR205C, strain PFK2 (second series), stronger effect = lower value 0.899 | S. cerevisiae deletion strains, locus YMR277W, strain FCP1, stronger effect = lower value 0.935 | S. cerevisiae deletion strains, locus YNL006W, strain LST8, stronger effect = lower value 0.949 | S. cerevisiae deletion strains, locus YNL020C, strain ARK1, stronger effect = lower value 0.892 | S. cerevisiae deletion strains, locus YNL161W, strain CBK1, stronger effect = lower value 0.941 | S. cerevisiae deletion strains, locus YNL183C, strain NPR1, stronger effect = lower value 0.864 | S. cerevisiae deletion strains, locus YNL207W, strain RIO2, stronger effect = lower value 0.943 | S. cerevisiae deletion strains, locus YNL222W, strain SSU72, stronger effect = lower value 0.951 | S. cerevisiae deletion strains, locus YNL307C, strain MCK1 (second series), stronger effect = lower value 0.788 | S. cerevisiae deletion strains, locus YOL078W, strain AVO1, stronger effect = lower value 0.939 | S. cerevisiae deletion strains, locus YOL136C, strain PFK27, stronger effect = lower value 0.851 | S. cerevisiae deletion strains, locus YOR061W, strain CKA2, stronger effect = lower value 0.907 | S. cerevisiae deletion strains, locus YOR119C, strain RIO1, stronger effect = lower value 0.964 | S. cerevisiae deletion strains, locus YOR231W, strain MKK1, stronger effect = lower value 0.87 | S. cerevisiae deletion strains, locus YOR329C, strain SCD5, stronger effect = lower value 0.944 | S. cerevisiae deletion strains, locus YPL031C, strain PHO85, stronger effect = lower value 0.895 | S. cerevisiae deletion strains, locus YPL153C, strain RAD53, stronger effect = lower value 0.907 | S. cerevisiae deletion strains, locus YPL204W, strain HRR25, stronger effect = lower value 0.88 | S. cerevisiae deletion strains, locus YPL209C, strain IPL1, stronger effect = lower value 0.947 | S. cerevisiae deletion strains, locus YPL256C, strain CLN2, stronger effect = lower value 0.929 | S. cerevisiae deletion strains, locus YPR025C, strain CCL1, stronger effect = lower value 0.948 | S. cerevisiae deletion strains, locus YPR106W, strain ISR1, stronger effect = lower value 0.938 | S. cerevisiae deletion strains, locus YPR111W, strain DBF20, stronger effect = lower value 0.916 | S. cerevisiae deletion strains, strain NNK1, stronger effect = lower value 0.922 | S. cerevisiae deletion strains, strain TSCII, stronger effect = lower value 0.935
active: S. cerevisiae deletion strains, locus YLR113W, strain HOG1, stronger effect = lower value 0.758
